Test results taken from PubChem BioAssay AID1085 (Emory University Molecular Libraries Screening Center, 2008).
The campaign covered roughly 220,000 compounds. About 930 (0.42%) were called active. This is one part of a sample in which actives are shown more often than they occur. No stated cut-off is given here; in the data, active means inhibition above about 50%; inactive means the rest.

Each molecule was assayed against Glycoprotein 42 (Epstein-Barr virus (strain AG876)) (UniProt Q1HVG2) (assay: Epstein-Barr virus gp42 inhibitors, primary screen, biochemical, uHTS, fluorescence polarization (AID 1085)). Details: Fluorescence polarization binding assay, mP read-out; hits give high values; tested at 21.74 µM.
Chain of Glycoprotein 42 (Epstein-Barr virus (strain AG876)) (Q1HVG2 whole entry, looked up): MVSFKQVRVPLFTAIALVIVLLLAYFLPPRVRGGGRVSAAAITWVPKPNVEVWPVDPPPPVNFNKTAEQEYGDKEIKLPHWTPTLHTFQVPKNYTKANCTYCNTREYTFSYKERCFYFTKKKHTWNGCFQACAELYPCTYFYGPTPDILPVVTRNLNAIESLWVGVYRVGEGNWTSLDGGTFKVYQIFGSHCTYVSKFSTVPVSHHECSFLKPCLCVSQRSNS

SMILES	inhibition
Cc1cccc(N2C(=O)NC(=O)/C(=C\c3cnn(-c4ccccc4)c3)C2=O)c1	-3.6% (inactive)
O=C1NC(=O)N(c2ccc(F)cc2)C(=O)/C1=C/c1ccc2c(c1)CCCN2Cc1ccccc1	187% (active)
O=c1[nH]c(=O)n(CCc2ccccc2)c(O)c1/C=N/N1CCOCC1	-16.8% (inactive)
CN(C)CC1Oc2ccccc2OC1(O)c1ccccc1 (stereo not given)	-12% (inactive)
O=C1NC(=O)N(c2ccccc2)C(=O)/C1=C/c1ccc([N+](=O)[O-])s1	-9.65% (inactive)
